Measured values as given in ChEMBL document CHEMBL1157539, “Thousands of chemical starting points for antimalarial lead identification” (Nature, 2010).

test system: Plasmodium falciparum; assay: GSK_TCMDC: Inhibition of Plasmodium falciparum Dd2 in whole red blood cells, using parasite LDH activity as an index of growth. Test compounds present at 2uM; assay type: functional

| SMILES | Inhibition [%] |
| --- | --- |
| Cc1cc(C(=O)NCc2ccc(-c3c(C)noc3C)cc2)n(-c2ccc(Cl)cc2)n1 | 98 |
| Cc1cccc2nc(-c3ccc(-c4cccc(CNCc5ccc(S(C)(=O)=O)cc5)c4)s3)[nH]c12.O=C(O)C(F)(F)F | 91 |
| O=C(Cn1c(CCc2cccc(F)c2F)nc(=O)c2cccnc21)N(Cc1ccc(-c2ccc(C(F)(F)F)cc2)cc1)C1CCN(C2CCSCC2)CC1.O=C(O)C(O)C(O)C(=O)O | 63 |
| CCCCCC(=O)N1CCOC(CCN2CCc3c(c4ccccc4n3C)C2)(c2ccc(Cl)c(Cl)c2)C1 (configuration not stated) | 80 |
| COC1(C)Oc2ccc3cccc([N+](=O)[O-])c3c2C1=O (configuration not stated) | 0 |
| O=C(Cc1ccc(NC(=O)c2ccc(O)c(-c3cccc([N+](=O)[O-])c3)c2)cc1)NCCN1CCCCC1 | 3 |
| Cc1cc(O)c(CN(C)Cc2ccc(N(C)C)cc2)cc1C(C)C | 98 |
| Oc1ccccc1N1CCN(c2ccc(-c3nc4ccccc4[nH]3)cn2)CC1 | 50 |
| CS(=O)(=O)c1ccc(-c2cnc(N)c(-c3cccc(CO)c3)c2)cc1 | 51 |
| COc1ccc(-c2ccc(NC(=O)c3ccc(Cl)cc3)cc2)cc1CN1CCC(O)CC1.O=C(O)C(F)(F)F | 15 |
| O=C(Nc1ccc(Oc2cccnc2)cc1)C1CCN(Cc2cc(Cl)ccc2O)CC1 | 1 |
| CNC(=O)c1ccccc1Nc1cc(Nc2cc(OC)ccn2)ncc1Cl.O=CO | 100 |
| Nc1ccc(-c2ccc(NC(=O)Nc3ccccc3)cc2)cn1 | 93 |

test system: HepG2; assay: GSK_TCMDC: Percent inhibition of human HepG2 cell line. Test compounds present at 10uM.; assay type: functional

| SMILES | Inhibition [%] |
| --- | --- |
| CN(Cc1ccc(C#N)cc1)C1CCN(c2cc(NC(=O)c3cccc(F)c3)ccn2)CC1.O=C(O)C(F)(F)F | 9 |
| Clc1cc(Nc2ccnc3ccc(Br)cc23)ccc1Oc1ccc(Cl)c2ccccc12 | 6 |
| C=C(C)CSc1nc2c(c(=O)n1CCc1ccccc1)C1(CCCC1)Cc1ccccc1-2 | 14 |
| CCCCCOc1ccc(C(=NC)N(CCCCC)CCCCC)c2ccccc12.I | 70 |
| Cn1nc(-c2ccc(NC(=O)Nc3cc(C(F)(F)F)ccc3F)c(F)c2)c2cnc(NCCCn3ccnc3)nc21.O=C(O)C(F)(F)F | 45 |
| CN1CCN(c2ccc(Nc3nccc(-c4c(-c5cccc(NC(=O)c6c(F)cccc6F)c5)nn5ccccc45)n3)cc2)CC1 | 86 |
| CC(C)C1C(=O)N(S(C)(=O)=O)C2CCN(C(=O)c3ccc(CN4CCCCC4)c([N+](=O)[O-])c3)C12.Cl (configuration not stated) | 10 |
| Cl.c1ccc(Oc2ccc(Nc3ccnc4cc(-c5ccc(CN6CCNCC6)o5)ccc34)cc2)nc1 | 7 |
| COc1ccccc1C1CCN(C2CCC(NC(=O)/C=C/c3cc(C(F)(F)F)cc(C(F)(F)F)c3)CC2)CC1 (configuration not stated) | 31 |
| Cl.Nc1c2c(nc3ccc(NC(=O)Cc4ccccc4)cc13)CCCC2 | 9 |
| COc1cc(NC(=O)Nc2cc(C)nc3ccccc23)cc(OC)c1 | 5 |
| CCCC1(NC[C@@H](O)[C@H](Cc2ccccc2)NC(=O)c2cc(NCC)cc(N3CCCCS3(=O)=O)c2)CCC1.Cl | 0 |
| CC1CCCCN1CCCNc1nc(NCc2ccccc2)c2ccccc2n1 (configuration not stated) | 24 |
| O=C(Nc1ccc(Cl)c(Cl)c1)Nc1ccc(F)c([N+](=O)[O-])c1 | 49 |
| CC(C)C1CCc2nc(N)nc(N)c2C1.Cl (configuration not stated) | 70 |
| CCCCCCN1CCC(NCc2ccc(OCCN3CCCC3)cc2)CC1.O=C(O)C(F)(F)F | 23 |
| CC(=O)Nc1ccc(C#Cc2ccc(-c3c(C)[nH]c(C)c(Cl)c3=O)cc2)cc1 | 0 |
| CN1CCN(CCCN(Cc2csc(-c3ccc(CNCc4ccccc4)cc3)n2)C(=O)Nc2cc(Cl)cc(Cl)c2)CC1.O=C(O)C(F)(F)F | 34 |
| CC(C)CNC(=O)c1cncc(-c2cccc(CNC3Cc4ccccc4C3)c2)c1.O=C(O)C(F)(F)F | 4 |
| CC(CN1CCN(C)CC1)C(=O)Nc1ccc(-c2ccc(-c3nc4ccccc4[nH]3)s2)cc1 (configuration not stated) | 5 |

| SMILES | Inhibition [%] |
| --- | --- |
| C=C[C@H]1CN(CCCCCCC)CC[C@H]1CCNc1ccnc2ccc(OC)cc12 | 99 |
| Cc1cc(F)ccc1-c1nc(NCC(O)CNCCc2ccccc2)nc2c1ccc(=O)n2-c1c(F)cccc1F.O=C(O)C(F)(F)F (configuration not stated) | 25 |
| CC(=O)NCCNc1nccc(N2CCc3ncnc(Nc4ccc(OCc5ccccn5)c(Cl)c4)c3C2)n1 | 0 |
| CCN(CC)CCN(Cc1ccc(-c2ccc(C(F)(F)F)cc2)nc1)C(=O)Cn1c(SCc2ccc(F)cc2)nc(=O)c2sccc21.O=C(O)C(O)C(O)C(=O)O | 43 |
| O=C(Nc1ccc(OC2CCN(Cc3ccsc3)C2)c(Cl)c1)c1ccc2ncccc2c1.O=C(O)C(F)(F)F (configuration not stated) | 84 |
| Cc1nnsc1C(=O)Nc1cccc(-c2cccc(-c3nc4cccc(C)c4[nH]3)c2)c1 | 22 |
| Cc1cc(C(=O)NCc2ccc(-c3c(C)noc3C)cc2)n(-c2ccc(Cl)cc2)n1 | 0 |
| Cc1cccc2nc(-c3ccc(-c4cccc(CNCc5ccc(S(C)(=O)=O)cc5)c4)s3)[nH]c12.O=C(O)C(F)(F)F | 31 |
| O=C(Cn1c(CCc2cccc(F)c2F)nc(=O)c2cccnc21)N(Cc1ccc(-c2ccc(C(F)(F)F)cc2)cc1)C1CCN(C2CCSCC2)CC1.O=C(O)C(O)C(O)C(=O)O | 49 |
| CCCCCC(=O)N1CCOC(CCN2CCc3c(c4ccccc4n3C)C2)(c2ccc(Cl)c(Cl)c2)C1 (configuration not stated) | 24 |
| COC1(C)Oc2ccc3cccc([N+](=O)[O-])c3c2C1=O (configuration not stated) | 3 |
| O=C(Cc1ccc(NC(=O)c2ccc(O)c(-c3cccc([N+](=O)[O-])c3)c2)cc1)NCCN1CCCCC1 | 4 |
| Cc1cc(O)c(CN(C)Cc2ccc(N(C)C)cc2)cc1C(C)C | 3 |
| Oc1ccccc1N1CCN(c2ccc(-c3nc4ccccc4[nH]3)cn2)CC1 | 0 |
| CS(=O)(=O)c1ccc(-c2cnc(N)c(-c3cccc(CO)c3)c2)cc1 | 0 |
| COc1ccc(-c2ccc(NC(=O)c3ccc(Cl)cc3)cc2)cc1CN1CCC(O)CC1.O=C(O)C(F)(F)F | 20 |
| O=C(Nc1ccc(Oc2cccnc2)cc1)C1CCN(Cc2cc(Cl)ccc2O)CC1 | 37 |
| CNC(=O)c1ccccc1Nc1cc(Nc2cc(OC)ccn2)ncc1Cl.O=CO | 69 |
| Nc1ccc(-c2ccc(NC(=O)Nc3ccccc3)cc2)cn1 | 0 |
